# Measured values published in PMC7862700, “An all-to-all approach to the identification of sequence-specific readers for epigenetic DNA modifications on cytosine”.
# Legend:
# Experiment in all cases: DAPPL (digital affinity profiling via proximity ligation, sequencing); 10 mM Tris-HCl pH 7.5, 50 mM NaCl, 1 mM DTT, 4% glycerol, room temperature, 30 min; GST-TFs on glutathione beads, 16-mer random dsDNA library, 0.1% formaldehyde crosslink after washing; high values mean tight binding
# FLI1 = target: T1, FLI1 (Homo sapiens, UniProt Q01543 1-452); details: protein: recombinant; tags: N-terminal GST; dsDNA, one strand shown
# T1 sequence: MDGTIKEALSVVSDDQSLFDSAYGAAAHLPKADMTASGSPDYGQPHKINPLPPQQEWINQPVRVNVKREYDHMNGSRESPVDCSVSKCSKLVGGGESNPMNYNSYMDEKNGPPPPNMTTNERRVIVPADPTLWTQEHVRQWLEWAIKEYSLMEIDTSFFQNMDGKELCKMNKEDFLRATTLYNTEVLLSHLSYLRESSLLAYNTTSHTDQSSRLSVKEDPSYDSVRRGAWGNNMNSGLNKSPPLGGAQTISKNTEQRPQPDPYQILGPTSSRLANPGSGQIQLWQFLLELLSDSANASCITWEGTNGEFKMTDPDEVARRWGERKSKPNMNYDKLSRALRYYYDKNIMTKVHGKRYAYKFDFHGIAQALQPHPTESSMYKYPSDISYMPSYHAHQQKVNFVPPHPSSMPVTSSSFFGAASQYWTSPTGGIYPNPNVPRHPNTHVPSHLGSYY
# In short: (§1)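 Human transcription factors fused to GST were expressed in yeast, captured on glutathione beads, given DNA barcodes and pooled with a GST-only negative control. Pools were incubated with 200 nmole of a 16-mer random double-stranded DNA library in Tris/NaCl/DTT/glycerol buffer at room temperature for 30 min. They were then washed, crosslinked with 0.1% formaldehyde, proximity-ligated (BsaI/T4 ligase, 1 h, 37 °C), PCR-amplified and sequenced on an Illumina NextSeq500. Binding signal is each 6-mer's read frequency for a factor divided by its frequency for the GST control.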
# ELK1 = target: T2, ELK1 (Homo sapiens, UniProt P19419 1-428); details: protein: recombinant; tags: N-terminal GST; dsDNA, one strand shown
# T2 sequence: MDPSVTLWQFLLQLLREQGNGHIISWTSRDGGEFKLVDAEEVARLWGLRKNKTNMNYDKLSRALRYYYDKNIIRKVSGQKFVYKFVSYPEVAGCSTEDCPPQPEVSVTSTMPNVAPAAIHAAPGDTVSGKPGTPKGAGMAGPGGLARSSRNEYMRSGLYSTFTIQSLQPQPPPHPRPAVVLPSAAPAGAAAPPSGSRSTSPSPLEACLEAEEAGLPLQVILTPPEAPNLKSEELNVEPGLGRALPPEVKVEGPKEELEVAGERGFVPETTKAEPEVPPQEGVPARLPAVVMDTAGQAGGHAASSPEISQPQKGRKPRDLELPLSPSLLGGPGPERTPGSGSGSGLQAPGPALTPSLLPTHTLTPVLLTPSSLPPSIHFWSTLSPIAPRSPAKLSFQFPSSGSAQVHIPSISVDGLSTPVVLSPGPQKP
# In short: as §1
# GABPA = target: T3, GABPA (Homo sapiens, UniProt Q06546 1-454); details: protein: recombinant; tags: N-terminal GST; dsDNA, one strand shown
# T3 sequence: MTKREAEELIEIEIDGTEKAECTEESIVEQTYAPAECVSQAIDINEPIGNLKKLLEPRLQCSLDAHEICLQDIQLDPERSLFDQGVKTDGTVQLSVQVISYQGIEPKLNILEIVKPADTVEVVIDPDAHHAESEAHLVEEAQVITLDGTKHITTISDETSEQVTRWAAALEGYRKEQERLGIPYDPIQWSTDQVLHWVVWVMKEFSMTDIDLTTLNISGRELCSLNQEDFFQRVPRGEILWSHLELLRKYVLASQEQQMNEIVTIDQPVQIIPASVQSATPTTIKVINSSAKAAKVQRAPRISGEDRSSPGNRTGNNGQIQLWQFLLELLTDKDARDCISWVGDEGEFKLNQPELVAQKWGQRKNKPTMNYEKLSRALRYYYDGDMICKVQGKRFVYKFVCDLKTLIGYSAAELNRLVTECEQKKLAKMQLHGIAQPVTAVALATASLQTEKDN
# In short: as §1
# ERG = target: T4, ERG (Homo sapiens, UniProt P11308 1-479); details: protein: recombinant; tags: N-terminal GST; dsDNA, one strand shown
# T4 sequence: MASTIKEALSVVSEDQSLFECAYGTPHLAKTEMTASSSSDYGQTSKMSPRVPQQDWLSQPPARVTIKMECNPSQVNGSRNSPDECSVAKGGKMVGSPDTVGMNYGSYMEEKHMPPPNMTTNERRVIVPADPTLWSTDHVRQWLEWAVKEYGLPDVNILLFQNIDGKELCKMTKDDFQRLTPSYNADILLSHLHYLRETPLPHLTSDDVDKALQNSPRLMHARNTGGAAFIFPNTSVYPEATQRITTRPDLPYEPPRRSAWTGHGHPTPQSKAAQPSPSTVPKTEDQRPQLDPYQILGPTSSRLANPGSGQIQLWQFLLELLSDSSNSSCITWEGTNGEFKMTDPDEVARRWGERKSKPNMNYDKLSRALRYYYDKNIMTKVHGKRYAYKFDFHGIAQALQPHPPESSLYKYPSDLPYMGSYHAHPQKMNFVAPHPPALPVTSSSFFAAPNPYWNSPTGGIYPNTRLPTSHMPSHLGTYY
# In short: as §1
# ELF1 = ELF1 (Homo sapiens, UniProt P32519 1-619); details: protein: recombinant; tags: N-terminal GST; dsDNA, one strand shown
# In short: as §1
# EHF = target: T5, EHF (Homo sapiens, UniProt Q9NZC4 1-300); details: protein: recombinant; tags: N-terminal GST; dsDNA, one strand shown
# T5 sequence: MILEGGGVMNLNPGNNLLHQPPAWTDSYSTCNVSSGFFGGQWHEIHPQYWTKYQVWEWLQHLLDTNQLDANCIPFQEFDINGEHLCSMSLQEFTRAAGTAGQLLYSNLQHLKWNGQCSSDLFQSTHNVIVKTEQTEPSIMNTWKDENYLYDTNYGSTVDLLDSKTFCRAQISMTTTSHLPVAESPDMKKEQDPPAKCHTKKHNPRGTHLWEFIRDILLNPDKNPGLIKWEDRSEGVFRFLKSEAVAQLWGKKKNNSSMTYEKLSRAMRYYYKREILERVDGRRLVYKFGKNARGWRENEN
# In short: as §1
# SPI1 = SPI1 (Homo sapiens, UniProt P17947 1-270); details: protein: recombinant; tags: N-terminal GST; dsDNA, one strand shown
# In short: as §1
# SPIB = SPIB (Homo sapiens, UniProt Q01892 1-262); details: protein: recombinant; tags: N-terminal GST; dsDNA, one strand shown
# In short: as §1
# ELK3 = target: T6, ELK3 (Homo sapiens, UniProt P41970 1-407); details: protein: recombinant; tags: N-terminal GST; dsDNA, one strand shown
# T6 sequence: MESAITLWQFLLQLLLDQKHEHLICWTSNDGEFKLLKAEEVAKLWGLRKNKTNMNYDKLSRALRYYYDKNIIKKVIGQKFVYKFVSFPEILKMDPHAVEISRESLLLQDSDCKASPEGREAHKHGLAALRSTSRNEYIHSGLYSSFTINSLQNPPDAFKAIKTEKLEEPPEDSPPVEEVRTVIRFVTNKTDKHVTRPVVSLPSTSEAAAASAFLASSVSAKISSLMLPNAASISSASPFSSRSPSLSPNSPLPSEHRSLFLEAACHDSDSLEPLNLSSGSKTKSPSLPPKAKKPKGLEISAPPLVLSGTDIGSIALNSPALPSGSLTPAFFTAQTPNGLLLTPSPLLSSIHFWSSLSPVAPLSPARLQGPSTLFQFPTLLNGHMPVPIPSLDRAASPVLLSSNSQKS
# In short: as §1
# FEV = target: T7, FEV (Homo sapiens, UniProt Q99581 1-238); details: protein: recombinant; tags: N-terminal GST; dsDNA, one strand shown
# T7 sequence: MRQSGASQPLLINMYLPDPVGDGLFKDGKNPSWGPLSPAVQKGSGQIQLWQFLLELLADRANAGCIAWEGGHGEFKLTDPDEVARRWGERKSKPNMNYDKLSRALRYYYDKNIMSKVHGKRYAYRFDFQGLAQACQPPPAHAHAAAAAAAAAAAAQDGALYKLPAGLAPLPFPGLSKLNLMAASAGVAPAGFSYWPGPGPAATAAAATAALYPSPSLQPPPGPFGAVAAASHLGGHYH
# In short: as §1
# ETV5 = ETV5 (Homo sapiens, UniProt P41161 1-510); details: protein: recombinant; tags: N-terminal GST; dsDNA, one strand shown
# In short: as §1
# HSF1 = HSF1 (Homo sapiens, UniProt Q00613 1-529); details: protein: recombinant; tags: N-terminal GST; chain copies: 3; dsDNA, one strand shown
# In short: as §1
# SPIC = target: T8, SPIC (Homo sapiens, UniProt Q8N5J4 1-248); details: protein: recombinant; tags: N-terminal GST; dsDNA, one strand shown
# T8 sequence: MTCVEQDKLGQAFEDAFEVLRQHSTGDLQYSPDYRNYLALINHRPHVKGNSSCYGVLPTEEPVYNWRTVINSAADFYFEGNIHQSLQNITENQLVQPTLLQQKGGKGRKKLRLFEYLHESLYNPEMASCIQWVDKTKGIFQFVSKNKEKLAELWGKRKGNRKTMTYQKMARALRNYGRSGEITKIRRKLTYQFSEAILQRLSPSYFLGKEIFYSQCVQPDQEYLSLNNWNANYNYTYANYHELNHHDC
# In short: as §1
# ELF4 = ELF4 (Homo sapiens, UniProt Q99607 1-663); details: protein: recombinant; tags: N-terminal GST; dsDNA, one strand shown
# In short: as §1
# ELK4 = target: T9, ELK4 (Homo sapiens, UniProt P28324-2 1-405); details: protein: recombinant; tags: N-terminal GST; dsDNA, one strand shown
# T9 sequence: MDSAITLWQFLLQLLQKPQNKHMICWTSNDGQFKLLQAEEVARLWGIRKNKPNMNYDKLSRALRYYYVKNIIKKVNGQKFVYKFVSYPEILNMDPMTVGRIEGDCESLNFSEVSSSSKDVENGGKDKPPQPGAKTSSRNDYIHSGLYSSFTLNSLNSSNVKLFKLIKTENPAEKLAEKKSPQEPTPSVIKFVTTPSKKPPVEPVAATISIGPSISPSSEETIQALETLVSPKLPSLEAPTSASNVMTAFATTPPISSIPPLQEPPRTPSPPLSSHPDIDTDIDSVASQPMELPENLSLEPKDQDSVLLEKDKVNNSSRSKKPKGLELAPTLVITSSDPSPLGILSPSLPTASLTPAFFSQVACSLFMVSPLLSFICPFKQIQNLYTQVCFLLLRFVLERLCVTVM
# In short: as §1
# ETV2 = target: T10, ETV2 (Homo sapiens, UniProt O00321 1-342); details: protein: recombinant; tags: N-terminal GST; dsDNA, one strand shown
# T10 sequence: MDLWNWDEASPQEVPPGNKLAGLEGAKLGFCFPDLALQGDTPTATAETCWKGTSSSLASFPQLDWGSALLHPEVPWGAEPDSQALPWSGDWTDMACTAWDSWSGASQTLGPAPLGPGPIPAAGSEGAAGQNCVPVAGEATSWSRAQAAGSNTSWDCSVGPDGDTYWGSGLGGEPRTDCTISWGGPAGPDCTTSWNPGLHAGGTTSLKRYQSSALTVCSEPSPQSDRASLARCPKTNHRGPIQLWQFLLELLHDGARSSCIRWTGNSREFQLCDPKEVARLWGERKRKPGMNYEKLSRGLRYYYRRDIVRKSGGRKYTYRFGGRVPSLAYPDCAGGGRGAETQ
# In short: as §1
# ELF3 = target: T11, ELF3 (Homo sapiens, UniProt P78545 1-371); details: protein: recombinant; tags: N-terminal GST; dsDNA, one strand shown
# T11 sequence: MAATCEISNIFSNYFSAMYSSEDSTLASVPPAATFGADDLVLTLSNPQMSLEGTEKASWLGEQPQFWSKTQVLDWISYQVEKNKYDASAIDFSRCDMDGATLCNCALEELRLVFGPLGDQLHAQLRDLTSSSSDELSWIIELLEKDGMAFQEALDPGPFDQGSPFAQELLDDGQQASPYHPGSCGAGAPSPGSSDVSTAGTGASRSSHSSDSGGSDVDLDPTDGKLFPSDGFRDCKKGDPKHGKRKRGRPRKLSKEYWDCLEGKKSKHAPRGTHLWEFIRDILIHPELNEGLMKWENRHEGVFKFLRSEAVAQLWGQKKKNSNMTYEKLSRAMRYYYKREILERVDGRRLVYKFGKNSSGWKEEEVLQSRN
# In short: as §1
# CRX = CRX (Homo sapiens, UniProt O43186 1-299); details: protein: recombinant; tags: N-terminal GST; dsDNA, one strand shown
# In short: as §1
# ETV1 = ETV1 (Homo sapiens, UniProt P50549 1-477); details: protein: recombinant; tags: N-terminal GST; dsDNA, one strand shown
# In short: as §1
# Chain of SPIB (Q01892 whole entry): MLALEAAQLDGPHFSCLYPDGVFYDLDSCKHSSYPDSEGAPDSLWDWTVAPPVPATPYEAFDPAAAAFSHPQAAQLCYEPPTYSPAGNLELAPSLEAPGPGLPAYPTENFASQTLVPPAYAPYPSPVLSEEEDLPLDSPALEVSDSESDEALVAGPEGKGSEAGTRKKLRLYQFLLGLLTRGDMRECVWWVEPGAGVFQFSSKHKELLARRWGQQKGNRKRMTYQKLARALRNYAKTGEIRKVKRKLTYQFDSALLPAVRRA
# Chain of ELF1 (P32519 whole entry): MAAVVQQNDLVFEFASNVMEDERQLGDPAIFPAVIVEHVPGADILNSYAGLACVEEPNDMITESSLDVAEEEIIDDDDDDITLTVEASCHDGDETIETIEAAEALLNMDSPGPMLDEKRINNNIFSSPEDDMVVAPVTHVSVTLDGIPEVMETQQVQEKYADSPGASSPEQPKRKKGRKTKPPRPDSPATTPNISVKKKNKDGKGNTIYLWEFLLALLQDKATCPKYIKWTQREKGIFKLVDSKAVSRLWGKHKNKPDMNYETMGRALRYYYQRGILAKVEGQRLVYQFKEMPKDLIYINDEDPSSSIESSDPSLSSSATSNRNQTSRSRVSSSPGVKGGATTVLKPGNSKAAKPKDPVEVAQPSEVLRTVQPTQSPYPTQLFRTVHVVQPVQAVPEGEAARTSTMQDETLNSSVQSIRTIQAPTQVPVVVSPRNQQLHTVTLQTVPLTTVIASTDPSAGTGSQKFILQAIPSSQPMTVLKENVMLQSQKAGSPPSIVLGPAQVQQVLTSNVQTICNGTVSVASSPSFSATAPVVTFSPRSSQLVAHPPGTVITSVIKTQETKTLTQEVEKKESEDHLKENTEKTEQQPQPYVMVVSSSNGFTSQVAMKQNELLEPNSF
# Chain of ELF4 (Q99607 whole entry): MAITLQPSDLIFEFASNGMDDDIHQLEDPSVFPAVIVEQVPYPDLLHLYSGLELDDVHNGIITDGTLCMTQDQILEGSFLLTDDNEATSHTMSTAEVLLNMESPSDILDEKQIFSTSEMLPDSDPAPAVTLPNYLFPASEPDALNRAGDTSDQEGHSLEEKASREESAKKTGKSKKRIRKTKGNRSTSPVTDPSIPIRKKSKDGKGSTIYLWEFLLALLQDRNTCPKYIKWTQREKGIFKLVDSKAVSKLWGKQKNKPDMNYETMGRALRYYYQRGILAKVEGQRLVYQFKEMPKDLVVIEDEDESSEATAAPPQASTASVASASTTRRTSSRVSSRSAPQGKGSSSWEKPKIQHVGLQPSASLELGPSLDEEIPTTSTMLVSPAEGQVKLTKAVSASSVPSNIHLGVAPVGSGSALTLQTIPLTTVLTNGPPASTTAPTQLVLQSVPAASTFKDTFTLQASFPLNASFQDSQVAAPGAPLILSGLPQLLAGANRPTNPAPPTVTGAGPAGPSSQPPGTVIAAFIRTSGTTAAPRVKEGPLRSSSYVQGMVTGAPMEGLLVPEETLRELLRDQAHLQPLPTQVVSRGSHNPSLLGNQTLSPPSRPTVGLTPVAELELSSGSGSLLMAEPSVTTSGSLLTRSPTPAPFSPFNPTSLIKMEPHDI
# Chain of CRX (O43186 whole entry): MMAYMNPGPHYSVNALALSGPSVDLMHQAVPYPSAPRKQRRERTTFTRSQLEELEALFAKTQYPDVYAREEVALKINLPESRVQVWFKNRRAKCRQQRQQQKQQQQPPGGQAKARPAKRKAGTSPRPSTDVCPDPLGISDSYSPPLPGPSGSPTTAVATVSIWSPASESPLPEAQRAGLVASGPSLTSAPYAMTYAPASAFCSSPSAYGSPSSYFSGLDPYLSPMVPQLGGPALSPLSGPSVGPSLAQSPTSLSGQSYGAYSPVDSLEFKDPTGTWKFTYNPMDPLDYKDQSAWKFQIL
# Chain of ETV1 (P50549 whole entry): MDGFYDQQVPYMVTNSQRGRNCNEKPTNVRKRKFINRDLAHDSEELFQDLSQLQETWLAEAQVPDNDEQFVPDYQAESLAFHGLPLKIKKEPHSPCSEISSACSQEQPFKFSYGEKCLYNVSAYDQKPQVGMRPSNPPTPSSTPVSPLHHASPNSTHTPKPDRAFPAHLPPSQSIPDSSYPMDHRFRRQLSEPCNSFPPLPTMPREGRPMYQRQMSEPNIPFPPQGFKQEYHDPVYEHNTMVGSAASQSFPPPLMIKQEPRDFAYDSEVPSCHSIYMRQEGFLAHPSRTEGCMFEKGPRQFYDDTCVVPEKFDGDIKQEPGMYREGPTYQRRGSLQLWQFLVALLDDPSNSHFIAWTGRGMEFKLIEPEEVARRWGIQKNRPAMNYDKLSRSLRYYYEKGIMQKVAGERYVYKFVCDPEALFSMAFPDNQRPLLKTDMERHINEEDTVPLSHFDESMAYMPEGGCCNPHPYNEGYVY
# Chain of HSF1 (Q00613 whole entry): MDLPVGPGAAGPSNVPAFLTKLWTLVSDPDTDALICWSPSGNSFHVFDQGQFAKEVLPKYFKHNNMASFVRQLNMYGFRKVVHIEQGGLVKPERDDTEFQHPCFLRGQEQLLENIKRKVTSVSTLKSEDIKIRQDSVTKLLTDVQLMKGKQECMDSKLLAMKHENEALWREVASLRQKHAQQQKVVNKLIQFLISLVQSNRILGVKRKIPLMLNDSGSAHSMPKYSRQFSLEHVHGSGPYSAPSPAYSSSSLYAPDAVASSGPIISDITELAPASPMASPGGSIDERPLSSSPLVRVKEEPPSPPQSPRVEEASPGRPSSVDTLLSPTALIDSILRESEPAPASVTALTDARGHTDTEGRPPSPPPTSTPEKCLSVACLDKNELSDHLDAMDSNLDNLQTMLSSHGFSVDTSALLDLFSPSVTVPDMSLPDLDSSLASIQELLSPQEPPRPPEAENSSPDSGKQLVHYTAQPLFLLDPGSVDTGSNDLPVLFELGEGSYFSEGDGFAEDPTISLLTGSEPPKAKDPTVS
# Chain of ETV5 (P41161 whole entry): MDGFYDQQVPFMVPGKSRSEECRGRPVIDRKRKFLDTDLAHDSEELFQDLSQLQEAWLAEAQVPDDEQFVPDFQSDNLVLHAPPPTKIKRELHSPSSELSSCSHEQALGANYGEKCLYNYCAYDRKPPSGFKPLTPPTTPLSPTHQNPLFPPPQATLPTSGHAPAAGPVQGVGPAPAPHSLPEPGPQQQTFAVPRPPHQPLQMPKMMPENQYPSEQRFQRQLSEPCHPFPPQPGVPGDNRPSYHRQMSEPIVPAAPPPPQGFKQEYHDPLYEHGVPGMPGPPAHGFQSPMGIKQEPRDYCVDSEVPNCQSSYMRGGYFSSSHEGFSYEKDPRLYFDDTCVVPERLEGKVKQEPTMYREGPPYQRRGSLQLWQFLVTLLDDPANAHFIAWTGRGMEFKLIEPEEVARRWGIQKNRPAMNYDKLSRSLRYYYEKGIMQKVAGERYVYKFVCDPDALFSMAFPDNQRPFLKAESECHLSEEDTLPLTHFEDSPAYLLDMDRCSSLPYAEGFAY
sequence,measurement,setting,value
CTGAAA,binding signal,FLI1,"1.16 fold enrichment (6-mer frequency, TF over GST control)"
same,binding signal,ELK1,"1.14 fold enrichment (6-mer frequency, TF over GST control)"
same,binding signal,GABPA,"1.1 fold enrichment (6-mer frequency, TF over GST control)"
same,binding signal,ERG,"1.04 fold enrichment (6-mer frequency, TF over GST control)"
same,binding signal,ELF1,"1.19 fold enrichment (6-mer frequency, TF over GST control)"
same,binding signal,EHF,"1.09 fold enrichment (6-mer frequency, TF over GST control)"
same,binding signal,SPI1,"1.19 fold enrichment (6-mer frequency, TF over GST control)"
same,binding signal,SPIB,"1.24 fold enrichment (6-mer frequency, TF over GST control)"
same,binding signal,ELK3,"1.03 fold enrichment (6-mer frequency, TF over GST control)"
same,binding signal,FEV,"1.25 fold enrichment (6-mer frequency, TF over GST control)"
same,binding signal,ETV5,"1.22 fold enrichment (6-mer frequency, TF over GST control)"
same,binding signal,HSF1,"1.16 fold enrichment (6-mer frequency, TF over GST control)"
same,binding signal,SPIC,"1.35 fold enrichment (6-mer frequency, TF over GST control)"
same,binding signal,ELF4,"1.13 fold enrichment (6-mer frequency, TF over GST control)"
same,binding signal,ELK4,"1.19 fold enrichment (6-mer frequency, TF over GST control)"
same,binding signal,ETV2,"1.15 fold enrichment (6-mer frequency, TF over GST control)"
same,binding signal,ELF3,"1.28 fold enrichment (6-mer frequency, TF over GST control)"
same,binding signal,CRX,"1 fold enrichment (6-mer frequency, TF over GST control)"
same,binding signal,ETV1,"1.1 fold enrichment (6-mer frequency, TF over GST control)"
